Laboratory results published in PubChem BioAssay (NCI).
The panel holds about 83,000 compounds, 20% with a hit somewhere; the sample as a whole holds those more often.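 Testing used 96-well plates and a 48-hour single-concentration exposure. Example: -40 means 40% of the starting cells died.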 Values without a mark were called inactive. Active and inactive are the calls of the source.

Test system: HS 578T breast
Assay: NCI-60 one-dose screen, 48 h (100 = growth as untreated, 0 = no growth, -100 = all killed)
Conditions: 10 µM unless noted
Procedure: Growth inhibition of the HS 578T human tumor cell line is measured as a screen for anti-cancer activity. Cells are grown in 96 well plates and exposed to the test compound for 48 hours. Compounds are tested at a single concentration, which is 10^-5 M for most compounds. The reported endpoint is percent growth (GI% or GIPRCNT), where numbers from 0 - 100% represent growth inhibition, and numbers from -100% - 0 represent cell death. For example, a value of 40 represents 60% growth inhibition. A value of 0 means no net growth occurred over the course of the experiment. A value of -40 indicates 40% of cells at the beginning of the experiment died by the end of the experiment. A value of -100 means all cells are dead at the end of the experiment.
NCI-60 Human Tumor Cell Lines Screen was performed using the standard one-dose NCI protocol, which is described in more detail at https://dtp.cancer.gov/discovery_development/nci-60/default.htm.
Compounds with GIPRCNT values below 10 were considered active. Activity score was based on GIPRCNT using the following formula: […]
Score is 0 for GIPRCNT values of 100 or above, 50 for GIPRCNT values of 0, and 100 for GIPRCNT values of -100.

Row | Compound | growth
1 | O=C1/C(=C/c2ccc([N+](=O)[O-])cc2)COc2ccc(O)c(O)c21 | 4.58% (active)
2 | C=CCN1C(=O)[C@]2(SC1=S)[C@H](c1cccc(Cl)c1)CN(C)[C@]21C(=O)NC2C=CC(Cl)=C[C@H]21 (stereo not given in full) | 56%
3 | Cc1c(C(=O)O[C@H]2[C@@H]3[C@H](C)CC[C@H]3[C@]3(C)O[C@@]2(C2CCCCC2)C[C@H]3OC(=O)CO)ccc2ccccc12 | -29.6% (active)
4 | COc1cc2c(=O)n(CCCn3ccnc3)c3c4cc5c(cc4ccc3c2cc1OC)OCO5 | 32.4%
5 | CCCN1CCN(c2ccc3nc(-c4ccc5nc(-c6cc(OC)c(OC)c(OC)c6)[nH]c5c4)[nH]c3c2)CC1 | 54.1%
6 | CN(C)c1ccc(/C=C/c2c(F)cccc2F)cc1 | 89.9%
7 | N#Cc1c(NC(=O)c2ccccc2I)sc2c1CCCC2 | 32.1%
8 | O=c1cc(-c2ccc(OCc3ccccc3)cc2)oc2c(I)c(OCc3ccccc3)cc(OCc3ccccc3)c12 | 88.3%
9 | O=C(CC12CC3CC(CC(C3)C1)C2)NCCOCCOCCOCCNC(=O)c1cc2c(o1)C(=O)c1ccccc1C2=O | -27.2% (active)
10 | CCCCCCNc1cc(C)nc2ccc(OC)cc12 | 87%
11 | O=c1oc2ccc(Cl)cc2cc1-c1cs/c(=N/N=C\c2ccc(Cl)cc2)n1/N=C/c1ccc(Cl)cc1 | 101%
12 | CNC(=O)NCC1OC(n2cnc3c(NC(=O)Nc4ccccc4)ncnc32)C2OC(C)(C)OC12 (stereo not given) | 102%
13 | CCCCOc1nc2ccc(Cl)cc2cc1/C=C/C(=O)/C=C1/CC(c2cc3cc(Cl)ccc3nc2OCCCC)Nc2ccccc2N1 (stereo not given) | 91.1%
14 | CN(C)c1ccc2cc(-c3ccc(Cl)c(Cl)c3)c(N)nc2c1 | 62.4%
15 | Cc1[nH]c(-c2nc3ccccc3[nH]2)c(C)c1C(=O)NNc1ccc(Cl)cc1 | 92.7%
16 | N#Cc1c(N)nc2c(nnn2-c2cccc(C(F)(F)F)c2)c1N | 46.2%
17 | C=C(C)[C@@H]1CC[C@]2(CNCCO)CC[C@]3(C)[C@H](CC[C@@H]4[C@@]5(C)CCC(N)[C@@](C)(CO)[C@@H]5CC[C@]43C)[C@@H]12 (stereo not given in full) | 60.9%
18 | C#CC[C@H](N)C(=O)O | 111% [20 µM]
19 | O=C(NCc1cn(Cc2cccc(Oc3ccccc3)c2)nn1)c1cccnc1NCc1ccc(Cl)cc1 | 23.8%
20 | CC(=O)Nc1ccc2c(c1)Cc1c(F)cccc1-2 | 115%

Row | Compound | growth
21 | CCCCS(=O)(=O)Oc1ccc(-c2nc(C)c(C(=O)OCC)s2)cc1C=O | 63.6%
22 | c1ccc2c(c1)nc(-n1ccnc1)c1nc3ccccc3n12 | 70.3%
23 | N#C/C(=C\c1ccc(Br)cc1)n1nnc2cc(Cl)c(Cl)cc21 | 51.3%
24 | Nc1c(C(=O)Nc2ccccc2)sc2nc3c(cc12)CCCCCC3 | 22.8%
25 | N#Cc1c(N)n2c(nc1=Nc1ccc([N+](=O)[O-])cc1)sc1cc(Cl)ccc12 | 79%
26 | CSc1ccc(Cl)c(C(=O)Nc2sccc2C(N)=O)c1 | 99.4%
27 | CNC(=O)c1cc(Oc2ccc3nc(NC(=O)Nc4cc(C(F)(F)F)cc(C(F)(F)F)c4)sc3c2)ccn1 | -20.4% (active)
28 | C=C1c2c(C)nn(-c3ccc(N)cc3)c2N(C)C23CC1C1(C)c4c(C)nn(-c5ccc(N)cc5)c4N(C)C(C)(CC12)C3 (stereo not given) | 90.6%
29 | COc1ccc(Oc2nc(Nc3ccc(N4CCOCC4)nc3)ncc2NC(=O)c2cc(OC)cc(OC)c2)cc1 | 86.8%
30 | CNC(=O)c1cc(Oc2ccc3nc(Nc4cc(Cl)cc(Cl)c4)ccc3c2)ccn1 | 64.5%
31 | COc1ccc(/C(C)=N/NS(=O)(=O)c2ccc(C)cc2)cc1OC | 97.2%
32 | O=C1CCC(N2C(=O)c3cccc(NCCCC4CCN(CCNC(=O)c5cc6c(o5)C(=O)c5ccccc5C6=O)CC4)c3C2=O)C(=O)N1 (stereo not given) | -25.8% (active)
33 | CC(/C=N/NC(=O)c1cc(-c2ccco2)[nH]n1)=C\c1ccccc1 | 30.3%
34 | C#C[C@]1(O)CC[C@H]2[C@@H]3CC=C4c5sc(N=C(N)N)nc5CC[C@]4(C)[C@H]3CC[C@@]21C | -39.2% (active)
35 | Clc1ccc2c(NCCCN3CCN(c4nc(N5CCOCC5)nc5ccccc45)CC3)ccnc2c1 | 17.2%
36 | CC(=O)c1cc2c(o1)C(=O)c1ccccc1C2=O | -23.7% (active)
37 | O=C1Nc2ccc(Cl)cc2/C1=N/N=C/c1c[nH]c2ccccc12 | 22%
38 | CN(CCCCCCCCNc1ccnc2ccccc12)Cc1ccc(-c2ccc(-c3ccc(C#N)cc3)s2)cc1 | -36.6% (active)
39 | Nc1c(C(=O)c2ccc(Cl)s2)sc2nc3c(cc12)CCCC3 | 111%
40 | COc1ccc(N=c2nc3sc4cc(Cl)ccc4n3c(N)c2C#N)cc1 | 34.5%
